Screens deposited in PubChem BioAssay by National Center for Advancing Translational Sciences (NCATS).
In the library only some 21% were active in any assay of this set; here they are far more common.
IL1B secr inh – inflammasome signaling inhibition, IL-1 beta readout. THP-1 LPS/ATP IL-1B secretion, AlphaLISA, 16 h; active compounds read low. activity change, % at 57.5 µM. hit rate 4.7% among 360,000. AID 743279; in the data active = activity change below about -50%; inconclusive = mostly about -30% to -49%
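THP-1 cells pretreated 1 hr with compounds (up to 57.5 uM final), then stimulated with LPS (250 ng/mL final) plus ATP (1.25 mM final); secreted IL-1B measured by AlphaLISA after 16 hr, decreased signal indicating inhibition.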
DRD3 agonist – agonists of human D3 dopamine receptor | D3R DiscoveRx beta-arrestin cells, luminescence, 90 min | max activation, % | hit rate 0.58% among 410,000; in the data active = max activation above about 30%
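Cells at 1500/well, incubated overnight, then treated with pinned compounds (dopamine as control) for 90 min at 37 degrees C. DiscoveRx reagent added for 30 - 60 minutes at room temperature; luminescence read.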
TDP1 cell noCPT – qHTS for Inhibitors of human tyrosyl-DNA phosphodiesterase 1 (TDP1): qHTS in cells in absence of CPT. hit rate 15% among 420,000. DT40 Tdp1-/- hTDP1 cells, no CPT, ATP luminescence, 48 h. Potency, µM (series often up to 46.2 µM), usual class: inhibitors; also: nearly all actives have a fitted effect of over 55% in size
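Cells were dispensed at 400 per well, compounds added by pin tool, plates incubated ≥48 hr at 37 °C, then CellTiter-Glo added for 30 min at room temperature before luminescence reading. Line: DT40 Tdp1-/- complemented with hTDP1; camptothecin omitted.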
TDP1 cell CPT – DT40-hTDP1 cell growth loss with CPT | chicken DT40 Tdp1-/-;hTDP1 cells + 20 nM CPT, ATP luminescence, 48 h | Potency, µM (highest dose often 46.2 µM), actives largely listed as inhibitors | hit rate 12% among 420,000 | AID 686979; also: nearly all actives have a fitted effect of over 55% in size
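Chicken DT40 Tdp1-/- cells stably complemented with human TDP1 were seeded at 400 cells/well in medium containing 20 nM camptothecin, exposed to pin-transferred compounds, and grown at 37 °C for at least 48 hr. Viability was read as ATP luminescence.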
ClpP mod – qHTS Assay for Activators of ClpP; Potency, µM (series often up to 57.5 µM); hit rate 1.9% among 340,000; purified B. subtilis ClpP, FRET peptide cleavage, 20 min; ATP-dependent Clp protease proteolytic subunit (Bacillus subtilis (strain 168)), P80244; active = well fitted falling curve with a large enough effect; inconclusive = small, poorly fitted or top-dose-only effect; inactive = no such curve, though single readings can be large or run the other way; also: the source files actives as falling curves though it sought activators and does not explain the sign; nearly all actives have a fitted effect of over 65% in size
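FRET quenching reversal measured ClpP activation: 10 microg/mL B. subtilis ClpP at pH 8 with the FRET-FV decapeptide, read at 430 nm after 320 nm excitation. The 20-min minus 0-min signal was scaled between DMSO/no-enzyme wells and ADEP (5.8 microM final).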
D3 antag – D3 dopamine receptor (human) antagonism; P35462; D3R cells, DiscoveRx beta-arrestin luminescence, antagonist mode; active compounds read low; max response, negative = inhibition, %; hit rate 2.5% among 360,000; in the data active = max response below about -50%; inconclusive = no clear call, values can overlap the other calls
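Cells expressing the human receptor were seeded at 1500 cells/well, incubated overnight at 37 degrees C in 5% CO2, then exposed to library compounds with dopamine controls for 90 minutes at 37 degrees C before luminescent detection.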
Hits are given with their value; – = inactive; ? = inconclusive; · = not tested or not shown; ! = not active in a repeat. Unless noted, calls follow the shape of the dose curve; as a rule, active = well fitted inhibition curve with a large enough effect; inconclusive = small, poorly fitted or top-dose-only effect; inactive = flat fitted curve, though single readings scatter.

SMILES	IL1B secr inh	DRD3 agonist	TDP1 cell noCPT	TDP1 cell CPT	ClpP mod	D3 antag
Cc1nc(N2CCNCC2)c2c3c(sc2n1)CCCC3	–	–	?	?	–	–
O=c1c2ccccc2sn1-c1ccc(Cl)cc1Cl	-105	–	2.9µM	6.5µM	–	–
Cc1cc(C)n2nc(SCC(=O)NC3CCCC(C)C3C)nc2n1 (centres undefined)	–	–	–	–	–	–
CCOC(=S)SCc1cn2cccc(C)c2n1	–	–	–	–	–	–
CCC(=O)NC(C)c1nc2ccccc2n1C (centres undefined)	–	–	–	–	–	–
CC1=C(C(=O)Nc2ccc(C)cc2Cl)C2(CCCCC2)OC1=O	·	–	16µM	?	–	·
COc1cc(F)ccc1-c1csc(C(O)c2ccccc2)n1 (centres undefined)	–	–	?	25.9µM	–	–
CCCSc1nnc2c(n1)OC(CC)N(C(C)=O)c1ccccc1-2 (centres undefined)	·	–	–	–	–	·
CCc1c(C)nc2ccc(Br)cc2c1SCCC#N	-183	–	?	?	·	–
CC(=O)N1CCN(C(=O)c2cc(S(=O)(=O)N3CCCCC3)ccc2Cl)CC1	–	–	–	–	–	–
COc1ccc2c(c1)NC(c1cc(Cl)cc(Cl)c1O)c1cccn1-2 (centres undefined)	–	–	?	–	·	–
Cc1nnsc1Sc1ccccc1	–	–	–	–	·	–
O=C(CCC(=O)N(CC(=O)NC1CCCC1)Cc1ccc(F)cc1)Nc1nccs1	–	–	–	–	·	–
COc1ccc(N2CSC(=S)N(c3ccc(OC)cc3)C2)cc1	–	–	15µM	16µM	–	–
Cn1c(CCN2CCCCC2)nc2cc(NC(=O)COc3ccc(Cl)cc3)ccc21	-83	–	?	?	–	–
CC1(C)Cc2ccccc2C2=NNC(=O)C2=N1	-100	–	10µM	16µM	·	–
CCCN(C(=O)c1nn(-c2ccc(OC)c(Cl)c2)c(=O)c2c1c1ccccc1n2C)c1ccccc1F	·	–	–	–	–	·
C/C(=N/NC(=O)c1ccccc1)c1ccc(NC(=O)C(F)(F)F)cc1	–	–	–	–	·	–
CCOc1ccc(NC(=O)CN(C)C(=O)c2cc([N+](=O)[O-])ccc2N2CCOCC2)cc1OCC	–	–	–	–	–	–
FC(F)Oc1ccc(-n2cc(-c3ccc(Cl)cc3)[n+]3c2CCCCC3)cc1	–	–	4.6µM	4.6µM	–	–
Nc1c(C(=O)Nc2ccc(Br)cc2)sc2nc(-c3ccncc3)ccc12	·	–	?	–	–	·
Cc1cc(-n2c(C)c3c(C)nnc(C)c3c2C)ccc1N	·	–	?	8.2µM	·	–
CC(C)CNC(=O)NC(=O)CSc1nc2ccccc2n1CC(C)C	–	–	23µM	?	–	–
CC(C)(C)C1(O)CCN2CC3c4ccccc4CCc4cccc(c43)C2C1 (centres undefined)	·	·	24µM	17µM	·	·
COc1ccc(-c2oc3ccc(N4CCOCC4)cc3c2C#CC2(O)CCCCC2)cc1	–	84	16µM	?	–	–
SMILES	IL1B secr inh	DRD3 agonist	TDP1 cell noCPT	TDP1 cell CPT	ClpP mod	D3 antag
COc1ccc2oc(-c3ccc(C)c(NC(=O)CSc4ccc(Cl)cc4)c3)nc2c1	–	–	?	–	11µM!	–
COc1ccc(NS(=O)(=O)c2ccc(NS(=O)(=O)c3ccc4c(c3)OCCO4)cc2)cc1	·	–	?	?	–	·
CC(C)N(C(=O)[C@H]1C[C@H](CC(=O)NCCN2CCOCC2)C(=O)N2CCc3c([nH]c4ccc(Cl)cc34)[C@]12C)C(C)C	?	–	?	?	–	-53
Cc1ccc(F)cc1NC(=O)COC(=O)C1CC2CCCC(C1)C2=O (centres undefined)	–	–	–	–	–	–
CCOc1cc2sc(N3CCC(C(=O)Nc4ccc(C)cc4C)CC3)nc2cc1Br	·	–	21µM	7.3µM	–	·
O=C(COC(=O)Cc1ccc(Br)cc1)NCc1ccc2c(c1)OCO2	–	–	–	–	·	–
COc1cccc(Nc2ccc(Nc3cccc(OC)c3)nn2)c1	-99	–	?	?	–	–
CCC1(c2ccc(F)cc2)NC(=O)N(CC(=O)N2CCc3ccccc32)C1=O (centres undefined)	–	–	?	?	–	–
CC1(C(=O)NS(=O)(=O)Cc2cccc(Cl)c2)CCN1C(=O)C1(c2ccc(Cl)cc2)CCC1 (centres undefined)	–	–	–	–	–	–
CCCN1CCC(=NNc2ccc(S(=O)(=O)N3CCOCC3)cc2[N+](=O)[O-])CC1	–	–	2.59µM	2.59µM	–	–
CCCCN(C(=O)c1ccc(NC(=O)C(C)C)cc1)c1ccccc1	–	–	–	–	·	–
COc1ccc(C(C)C)cc1S(=O)(=O)N1CCN(c2ccccc2)CC1	–	–	–	?	–	–
CC12CCC(=O)N1C(C(=O)N1CCN(S(=O)(=O)c3cccc(Cl)c3)CC1)CS2 (centres undefined)	–	–	–	–	·	–
CN(C)c1nc(-c2cccs2)cc(C(F)(F)F)c1C#N	·	–	–	–	·	–
COc1ccc(S(=O)(=O)N=C2C=C(C)C(=O)C(C)=C2)cc1	–	–	20.6µM	14.6µM	–	–
COc1ccc2cc(CN(C)C(=O)CN3C(=O)NC4(CCCC4)C3=O)ccc2c1	–	–	23µM	?	–	–
O=S(=O)(NCc1ccccc1)c1ccccc1Br	–	–	–	–	–	–
CC1CN(C(=O)c2ccc(NS(=O)(=O)c3ccc(C(C)(C)C)cc3)cc2)CC(C)O1 (centres undefined)	–	–	9.2µM	15µM	–	–
CC(=O)Nc1ccc(SCC(=O)Nc2ccc(Cl)cn2)cc1	–	–	–	–	–	–
CCCC(=O)Nc1nc(C(=O)OCC)cs1	–	–	–	–	–	–
COc1ccccc1S(=O)(=O)N(C)C[C@H]1OCc2cnnn2CCCC(=O)N([C@@H](C)CO)C[C@@H]1C	–	–	–	–	–	–
CC(C)c1ccc(OCC(=O)N(c2ccccn2)C2CCCCC2)cc1	–	–	15µM	?	–	–
CCOc1ncccc1C(=O)OCc1c(F)cccc1Cl	–	–	–	–	·	–
